Reference: PubChem BioAssay (EPA / NIEHS)
Activity calls are given as the source filed them. Rule for the calls: active = hit-call score of the fitted dose curve at least 0.9, where 1 is the maximum; inactive = score below 0.9.

Legend:
[1] = APR_HepG2_CellCycleArrest_24hr: Apredica 24-hour HepG2 Assay for Cell Cycle Arrest (AID 2282905); details: imaging, actives raise or lower the signal;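 note: cell cycle arrest scored as ratio of 2N to 4N nuclear DNA content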
Summary of the method: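 Cell cycle arrest is scored from nuclear DNA content measured by high-content imaging of Hoechst 33342-stained HepG2 cells following 24-hour treatment at ten concentrations up to 200 uM, with DMSO as baseline.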

[2] = APR_HepG2_NuclearSize_24hr: Apredica 24-hour HepG2 Assay for Nuclear Size (AID 2282907); details: high-content imaging, actives raise or lower the signal
Summary of the method: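 Compounds in DMSO (final 0.5%) were added to human HepG2 hepatoma cells at ten concentrations up to 200 uM for 24 hr. Fixed nuclei were stained with Hoechst 33342, and nuclear diameter was quantified from automated images.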

[3] = APR_HepG2_CellLoss_24hr: Apredica 24-hour HepG2 Assay for Cell Loss (AID 2282908); details: high-content imaging;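 for AC50: fit in both directions so a hit may be cell loss or gain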
Summary of the method: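 Cell number is quantified by fluorescence imaging of Hoechst 33342-stained nuclei following dosing at 0.39–200 uM in 0.5% DMSO. Curves are fitted in both directions from the DMSO baseline.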

[4] = APR_HepG2_MicrotubuleCSK_24hr: Apredica 24-hour HepG2 Assay for Microtubule CSK Stabilty (AID 2282909); details: HepG2 microtubule cytoskeleton imaging, actives raise or lower the signal
Summary of the method: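 Steps: dose HepG2 for 24 h (0.39–200 uM, 0.5% DMSO); fix 30 min in 3.7% formaldehyde at room temperature; permeabilize; stain alpha-tubulin 60 min; image microtubule cytoskeleton at 20x. Signal change fitted in both directions relative to DMSO.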

[5] = APR_HepG2_MitoticArrest_24hr: Apredica 24-hour HepG2 Assay for Mitotic Arrest (AID 2282910); details: high-content imaging, actives raise or lower the signal
Summary of the method: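 HepG2 cells, 24 h exposure at 0.39-200 uM (10 concentrations, duplicate, 0.5% DMSO). Fixed, stained for phospho-histone H3 with Hoechst; imaged by high-content microscopy, bidirectional fit versus DMSO.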

[6] = APR_HepG2_MitoMembPot_24hr: Apredica 24-hour HepG2 Assay for Mitochondrial Membrane Potential (AID 2282911); details: imaging, actives raise or lower the signal
Summary of the method: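 HepG2, 24 hr dosing, 10 concentrations 0.39–200 uM, 0.5% DMSO final. Live-cell MitoTracker Red CMXRos 250 nM 30 min, then 3.7% formaldehyde fix. HCS fluorescence imaging, 20x; bidirectional fit vs DMSO baseline.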

[7] = APR_HepG2_MitoMass_24hr: Apredica 24-hour HepG2 Assay for Mitochondrial Mass (AID 2282912); details: high-content imaging, actives raise or lower the signal
Summary of the method: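 The liver line HepG2 was dosed in duplicate across a 0.39–200 uM series, with final DMSO held at 0.5% v/v, and harvested at 24 hr. High-content imaging measured mitochondrial dye staining.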

[8] = APR_HepG2_p53Act_24hr: Apredica 24-hour HepG2 Assay for p53 Activation (AID 2282913); details: high-content imaging, actives raise or lower the signal;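 note: p53 protein immunofluorescence averaged per cell in HepG2 with Hoechst nuclei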
Summary of the method: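 Read-out: Cy5 immunofluorescence for p53 in fixed, permeabilized HepG2, imaged by HCS with Hoechst-defined nuclei. Dosing was 24 hr at 0.39–200 uM in 0.5% DMSO. Curves were fitted bidirectionally relative to DMSO.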

[9] = APR_HepG2_CellCycleArrest_72hr: Apredica 72-hour HepG2 Assay for Cell Cycle Arrest (AID 2282914); details: high-content imaging, actives raise or lower the signal
Summary of the method: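 HepG2, 72 hr exposure, 10-point 0.39–200 uM, duplicate, 0.5% DMSO final. Fix 3.7% formaldehyde 30 min RT, Triton X-100 0.5%, Hoechst 33342 2 ug/mL. ArrayScan 20x, six fields/well; DNA content per nucleus; bidirectional fit vs DMSO.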

[10] = APR_HepG2_CellLoss_72hr: Apredica 72-hour HepG2 Assay for Cell Loss (AID 2282915); details: high-content imaging
Summary of the method: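 HepG2 cells exposed 72 h to compound at 0.39–200 uM (10 concentrations, duplicate) in 0.5% DMSO. Fixed with 3.7% formaldehyde and Hoechst 33342-stained. Imaged at 20x; nuclear count gives cell number, fitted bidirectionally versus DMSO.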

Measured: AC50

Cc1c(-c2cccnc2)c2ccccc2n1CCCCC(=O)O
inactive: [1] | [2] | [3] | [4] | [5] | [6] | [7] | [8] | [9] | [10]

CC(C)=CCC/C(C)=C\CO
inactive: [1] | [2] | [3] | [4] | [5] | [6] | [7] | [8] | [9] | [10]

CNCc1ccc(NC(=O)c2c[nH]c3c2C(=O)CCC3)cc1
inactive: [1] | [2] | [3] | [4] | [5] | [6] | [7] | [8] | [9]
active: [10] 73.7 µM

CC[C@H](C)C(=O)O[C@H]1C[C@@H](C)C=C2C=C[C@H](C)[C@H](CC[C@@H]3C[C@@H](O)CC(=O)O3)[C@H]21
active: [3] 82 µM | [5] 28.9 µM | [6] 48.8 µM | [7] 5.52 µM | [10] 31.1 µM
inactive: [1] | [2] | [4] | [8] | [9]

O=C(O)c1cccc(Oc2ccccc2)c1
inactive: [1] | [2] | [3] | [4] | [5] | [6] | [7] | [8] | [9] | [10]

C1N2CN3CN1CN(C2)C3
inactive: [1] | [2] | [3] | [4] | [5] | [6] | [7] | [8] | [9] | [10]

CC(C)=CCC/C(C)=C/CO
active: [10] 81.1 µM
inactive: [1] | [2] | [3] | [4] | [5] | [6] | [7] | [8] | [9]

CC(C)=CCCC(C)CCO (stereo not given)
inactive: [1] | [2] | [3] | [4] | [5] | [6] | [7] | [8]
active: [9] 0.0388 µM | [10] 0.0391 µM

O=C1OC(=O)C2C3C=CC(C3)C12 (stereo not given)
inactive: [1] | [2] | [3] | [4] | [5] | [6] | [7] | [8] | [9] | [10]

COCCOc1cc2cc(C(=O)NC3CCN(C(C)C)CC3)n(CC(=O)Nc3ccc(Cl)cn3)c2cn1
inactive: [1] | [2] | [4] | [6] | [8] | [9]
active: [3] 74 µM | [5] 89.4 µM | [7] 93.1 µM | [10] 93.1 µM

CCC(C)(C)C(=O)O[C@H]1C[C@@H](C)C=C2C=C[C@H](C)[C@H](CC[C@@H]3C[C@@H](O)CC(=O)O3)[C@H]21
inactive: [2] | [4] | [9]
active: [1] 2.85 µM | [3] 123 µM | [5] 2.96 µM | [6] 105 µM | [7] 3.97 µM | [8] 89.3 µM | [10] 26.8 µM

O=c1[nH]c2ccc(S(=O)CCN3CCC(Cc4ccc(F)cc4)CC3)cc2o1 (stereo not given)
inactive: [1] | [2] | [3] | [4] | [5] | [6] | [7] | [8]
active: [9] 99.9 µM | [10] 76.1 µM

CC(O)CN(CCN(CC(C)O)CC(C)O)CC(C)O (stereo not given)
inactive: [1] | [2] | [3] | [4] | [5] | [6] | [7] | [8] | [9] | [10]

CCCCC(CC)COC(=O)c1ccc(C(=O)OCC(CC)CCCC)cc1 (stereo not given)
inactive: [1] | [2] | [3] | [4] | [5] | [6] | [7] | [8] | [10]
active: [9] 32.4 µM

CCCCC(CC)COC(=O)CCCCCCCCC(=O)OCC(CC)CCCC (stereo not given)
inactive: [1] | [2] | [6] | [7]
active: [3] 117 µM | [4] 128 µM | [5] 68.5 µM | [8] 108 µM | [9] 170 µM | [10] 100 µM

NC(=O)NO
inactive: [1] | [2] | [3] | [4] | [5] | [6] | [7] | [8] | [9] | [10]

C=CC(=C)CCC=C(C)C
inactive: [1] | [2] | [3] | [4] | [5] | [6] | [7] | [8] | [9] | [10]

O=C(O)CCN(C1(C(=O)NO)CCCC1)S(=O)(=O)c1ccc(Oc2ccc(F)cc2)cc1
inactive: [1] | [2] | [3] | [4] | [5] | [6] | [7] | [8] | [9] | [10]

COC(=O)CC(=O)OC
inactive: [1] | [2] | [3] | [4] | [5] | [6] | [7] | [8] | [9] | [10]

CCCCCCCCCCCCCCCO
inactive: [2] | [3] | [4] | [5] | [6] | [7] | [8]
active: [1] 107 µM | [9] 110 µM | [10] 93.8 µM
